Assay outcomes (PubChem BioAssay)
Measles CPE = compounds protecting cells from measles virus cytopathic effect, primary screen, measles RdRp inhibitor project, single point, MLSMR library, absorbance; AID 841, 2007; Measles virus-infected cells, CPE protection; protection (pct of control), % at 4 µM; 140,000 tested, 1.5% active; in the data active = protection mostly above about 24%, no sharp cut-off; inactive = mostly below about 26%
SDO1 yeast rescue = growth rescue of sdo1-depleted yeast, primary screen, S. cerevisiae, bone marrow failure model. 140,000 tested, 0.21% active. z-score at 10 µM. S. cerevisiae sdo1-depleted JHY4D growth rescue, OD600 30 h; stronger effect = higher value; pdr5 snq2 efflux-pump mutant strain;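 active = z-score above 3 at both the 24 hr and the 30 hr optical density reads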
Phagocytosis inh = inhibitors of macrophage phagocytosis, primary screen, imaging, J774A.1 cells, IgG beads; J774A.1 macrophage IgG-bead phagocytosis; inhibition, % at 5 µM; 110,000 tested, 0.07% active;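 active = inhibition above the mean of the plate negative controls plus 5 SD, cut at about 13% in these data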;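 note: phagocytic index as fraction of beads internalized from green versus red external bead signal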
Hits are given with their value; – = inactive; · = not tested or not shown. Sampled rows, rich in hits. Any-hit rate of the full collection: about 1.8%.

SMILES	Measles CPE	SDO1 yeast rescue	Phagocytosis inh
Cc1sc2nc(C3CC3)nc(SCC(=O)N3c4ccccc4CC3C)c2c1C (configuration not stated)	64	–	–
Cc1ccc(/C=N\NC(=O)c2cc(OCC(F)(F)F)ccc2OCC(F)(F)F)cc1	–	–	·
Cn1cc(C(=O)C(F)(F)F)c2ccccc21	52.5	–	–
Cc1ccc2nc(Cc3ccc(N)cc3)[nH]c2c1	–	–	·
Cc1ccc(CNC(=O)C2CCC(=O)N2CCc2ccccc2)cc1 (configuration not stated)	–	–	–
COCCNc1ncnc2c1cnn2-c1ccc(Cl)cc1	–	–	·
Cc1nn(C)cc1/C=N/NC(=O)C1(O)c2ccccc2-c2ccccc21	–	–	–
CCN(CC)c1ccc(NC(=O)c2ccccc2)cc1S(=O)(=O)Nc1ccccc1OC	44.7	–	–
Cc1cc(C)n(-c2ccc(C(=O)NC3=NCCS3)cc2)n1	34.9	–	·
COc1ccc(-n2ncc3c(NCCCn4ccnc4)ncnc32)cc1	66	–	·
O=c1nc(/C=C/c2cc([N+](=O)[O-])ccc2Cl)cc(C(F)(F)F)[nH]1	55	–	–
O=C(CSCc1ccc(Cl)cc1)NCc1ccccn1	–	–	·
CCCn1c(SCC(=O)Nc2ccccc2C(=O)OC)nc2c1c(=O)n(C)c(=O)n2C	–	–	–
Cc1sc(NC(=O)C2CC=CCC2C(=O)O)c(C(=O)OC(C)C)c1C (configuration not stated)	–	–	·
COc1ccc(OC)c(NC(=O)COC(=O)CSc2ccc(Cl)cc2)c1	18.2	–	–
O=C(CN(CCc1ccccc1)C(=O)CNS(=O)(=O)c1ccc(F)cc1)NCC1CCCO1 (configuration not stated)	33.4	–	–
CCc1nnc(NC(=O)Nc2ccccc2OC)s1	–	–	–
COc1cccc(-n2nc(C(=O)O)c3ccccc3c2=O)c1	–	–	–
O=[N+]([O-])c1ccc2nc(/C=C/c3ccc(Cl)cc3)[nH]c2c1	·	–	–
Cc1ccc(NC(NC(=O)Cc2ccccc2)C(Cl)(Cl)Cl)cc1 (configuration not stated)	–	–	–
COc1ccc(/C=C2\N=C(SC)SC2=O)cc1OC	40	–	·
Cc1cc(C)c2oc(C(=O)Nc3ccc(S(=O)(=O)N4CCC(C)CC4)cc3)cc(=O)c2c1	56	–	–
CCCCCOC(=O)Cc1c(O)c2ccccc2[nH]c1=O	–	–	–
CCOC(=O)N1CCC(Nc2nc3ccccc3n3nnnc23)CC1	34	–	–
Cn1nc(C(=O)NC(C)(C)C)c2ccccc21	–	–	–
SMILES	Measles CPE	SDO1 yeast rescue	Phagocytosis inh
CCCN1C=CC(=C2C(=O)c3ccccc3C2=O)C=C1	–	–	–
CC1CCCCN1C(=O)Cn1cc(C#N)c2ccccc21 (configuration not stated)	39.7	–	·
C/C(CC(=O)Nc1cc(C)cc(C)c1)=N\NC(=O)c1ccccn1	69	–	–
O=C1c2cccc3cccc(c23)C(=O)N1CCN1CCN(CC(O)COc2ccc3ccccc3c2)CC1 (configuration not stated)	57	–	·
O=c1cc(-c2ccccc2)[nH][nH]1	–	–	·
N#Cc1ccccc1NC(=O)CNc1ccc(Cl)c(C(F)(F)F)c1	–	–	–
O=[N+]([O-])c1ccc(N2CCN(CCOc3nonc3-c3ccccc3)CC2)c(Cl)c1	38	–	·
CCOC(=O)NC1(C(F)(F)F)C(=O)NC(C)=C1C(=O)OC (configuration not stated)	–	–	–
COc1ccc(NC(=O)CCC2CCCCC2)cc1S(=O)(=O)N1CCCCC1	–	–	–
CC1CCCC(C)N1C(=O)Cn1c(=O)sc2ccccc21 (configuration not stated)	–	–	–
COc1ccc(OC)c(NC(=O)CSc2ccc3ccccc3c2)c1	–	–	–
Cc1ccc(S(=O)(=O)N(CC(=O)N/N=C/c2cccc3c2OCCO3)c2ccccc2F)cc1	–	–	–
COC(=O)CCC(=O)c1oc2ccccc2c1N	–	–	–
CCCCNC(=O)c1onc(CSc2ccc(Cl)cc2)c1C(=O)O	–	–	–
CC(C)c1nnc(SCC(=O)N2CCc3ccccc32)n1C	28.7	–	·
CCOc1ccc(C(Nc2ccc(C)cc2)P2(=O)OCCC(C)O2)cc1 (configuration not stated)	–	–	–
COc1ccccc1-n1c(=O)oc2ccc(Cl)cc2c1=O	–	–	–
Cc1c(C(=O)N(C)Cc2ccccc2)oc2ccc(S(=O)(=O)N3CCCC3)cc12	81	–	–
O=C(c1ccc(-n2cnnn2)cc1)N1CCOCC1	–	–	–
CCOc1ccc(NC(=S)Nc2ccc(OCc3ccccc3)cc2)cc1	43.6	–	–
Cc1cc(C)cc(N(CCC(=O)Nc2nnc(C)s2)S(=O)(=O)c2ccc(Cl)cc2)c1	–	–	–
O=S(=O)(c1ccc(Oc2ccc(-c3nnco3)cc2)nc1)N1CCC(Cc2ccccc2)CC1	43	–	·
O=C(NC(=S)N1CCN(c2ccc([N+](=O)[O-])cc2)CC1)c1ccc(F)cc1	–	–	–
Nc1ccc(Cc2nc3c(ccc4ccccc43)[nH]2)cc1	58	–	·
CCOC(=O)c1c(NC(=O)CSC(=S)N2CCOCC2)sc(C)c1C	–	–	–
SMILES	Measles CPE	SDO1 yeast rescue	Phagocytosis inh
CCSc1nnc(Cn2c(=O)sc3ccccc32)n1C	–	–	·
COc1ccc(C2=NOC(C(=O)NC(C)C)C2)cc1 (configuration not stated)	–	–	–
CCn1c(CCNC(=O)c2cccs2)nnc1SCC(=O)Nc1cccc(Cl)c1	–	–	·
Cc1cccc(CSc2nnc(N)n2-c2ccccc2)c1	–	–	·
CCOC(=O)c1cc(-c2ccccc2)sc1NC(=O)c1cc(OC)c(OC)c(OC)c1	–	–	·
CSC1=N/C(=C\c2ccc(C)cc2)C(=O)S1	–	–	·
CC1CCc2nc3sc4c(c3c(N)c2C1)CCCC4 (configuration not stated)	–	–	–
COc1cccc(-n2c(COc3ccc(C)cc3)nnc2SCC(=O)O)c1	–	–	–
O=C1c2cccc3cccc(c23)C(=O)N1c1cccnc1	–	–	–
Cc1ccc(C)c(C(=O)COC(=O)c2ccccc2N2C(=O)C3C4CCC(C4)C3C2=O)c1 (configuration not stated)	–	–	–
COc1ccc2nc(SCC(=O)Nc3cc(C)on3)[nH]c2c1	–	–	–
CC1(C)NC(=O)N(CC(=O)OCC(=O)Nc2cc(S(=O)(=O)N3CCCCCC3)ccc2Cl)C1=O	–	–	–
CCCNC(=O)c1ccccc1NS(=O)(=O)c1ccc2c(c1)OCCO2	–	–	–
COc1ccc(C(=O)C[n+]2ccc3c(c2)nc(-c2cc(OC)c(OC)cc2OC)n3C)cc1	–	–	–
COc1cccc(CNC(=O)c2nnn(-c3ccc(OC(F)(F)F)cc3)c2N)c1	–	–	–
COc1ccc(Cc2nc(C(=O)Nc3ccccc3)cs2)cc1	66	–	–
COc1cc(OC)c(-c2nc3c[n+](CC(=O)c4ccccc4)ccc3n2C)cc1OC	38	–	–
O=C1c2cccc3cccc(c23)C(=O)N1c1ccncc1	23	–	·
COc1cc2c(cc1OC)C(=O)CCS2	–	–	–
